# Assay results published in PubChem BioAssay (Tox21).
# Values joined by “and” are separate entries in the source; they are usually repeats but may differ in a detail not shown here. Identical values can stand only once. Records with an inconclusive call do not appear. Entries that show only a call come without a potency. Active and inactive are the calls of the source. Unless noted, calls come from the whole dose curve; as a rule, active = well fitted curve in the direction sought with a large enough effect in the repeat runs; inconclusive = weak or mixed curves; inactive = no such curve, though single readings can be large; an effect the other way counts as inactive or inconclusive.
# Tests used:
# [1] = qHTS assay for identifying genotoxic compounds that show differential cytotoxicity against isogenic chicken DT40 cell lines with known DNA damage response pathways - wild type cell line (AID 743012); note: nearly all actives have a fitted effect of over 60% in size; note: potency is the fitted concentration of half-maximal effect
# In short: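 Using parental DT40 (300 cells/well), compounds delivered in DMSO incubate 40 h at 37 C/5% CO2. CellTiter-Glo reagent then stands 30 min at room temperature, and luminescence gives cell viability.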
# [2] = qHTS assay for identifying genotoxic compounds that show differential cytotoxicity against isogenic chicken DT40 cell lines with known DNA damage response pathways - Rev3 mutant cell line (AID 743014); note: nearly all actives have a fitted effect of over 55% in size; note: potency is the fitted concentration of half-maximal effect
# [3] = qHTS assay for identifying genotoxic compounds that show differential cytotoxicity against isogenic chicken DT40 cell lines with known DNA damage response pathways - Rad54/Ku70 mutant cell line (AID 743015); note: nearly all actives have a fitted effect of over 60% in size; note: potency is the fitted concentration of half-maximal effect
# [4] = target: Androgen receptor (Homo sapiens) (UniProt P10275); assay: qHTS assay to identify small molecule antagonists of the androgen receptor (AR) signaling pathway (AID 743035; active = well fitted inhibition curve with a large enough effect in the signal ratio in the repeat runs, not every such curve was filed as active; the % refers to the signal ratio; note: potency is the fitted concentration of half-maximal effect)
# In short: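 Using qHTS, AR-UAS-bla GripTite HEK293 cells received compound, then R1881, and were cultured 16 h at 37C/5% CO2 before a 2 h room-temperature LiveBLAzer B/G FRET substrate step and fluorescence measurement.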
# [5] = target: Androgen receptor (Homo sapiens) (UniProt P10275); assay: qHTS assay to identify small molecule agonists of the androgen receptor (AR) signaling pathway (AID 743036; active = well fitted activation curve with a large enough effect in the signal ratio in the repeat runs, with a control signal flat, not every such curve was filed as active; the % refers to the signal ratio; note: potency is the fitted concentration of half-maximal effect)
# In short: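 Agonist activity was scored by beta-lactamase reporter fluorescence in stably transfected HEK293 cells exposed to compounds for 16 h at 37C and 5% CO2. Substrate loading took 2 h at room temperature.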
# [6] = target: Androgen receptor (Homo sapiens) (UniProt P10275); assay: qHTS assay to identify small molecule agonists of the androgen receptor (AR) signaling pathway using the MDA cell line (AID 743040; note: nearly all actives have a fitted effect of over 20% in size)
# In short: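 After a 5 h incubation at 37C and 0% CO2, MDA-kb2 reporter cells were dosed with compounds in DMSO and kept 16 h under the same conditions. Luciferase activity was then read as luminescence with ONE-Glo.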
# [7] = qHTS assay to identify small molecule antagonists of the androgen receptor (AR) signaling pathway using the MDA cell line - cell viability counter screen (AID 743041; note: nearly all actives have a fitted effect of over 45% in size; note: potency is the fitted concentration of half-maximal effect)
# In short: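 R1881-driven MDA-kb2 AR-luc cells, 3,000/well, were dosed with library compounds for 16 h; cell health came from CellTiter-Fluor fluorescence in the reporter wells.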
# [8] = target: Androgen receptor (Homo sapiens) (UniProt P10275); assay: qHTS assay to identify small molecule antagonists of the androgen receptor (AR) signaling pathway using the MDA cell line (AID 743042; note: nearly all actives have a fitted effect of over 55% in size; note: potency is the fitted concentration of half-maximal effect)
# In short: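 Antagonist mode: compounds plus R1881 agonist added to MDA-kb2 AR-luc cells, incubated 16 h at 37C. Luciferase reporter luminescence quantified, with multiplexed CellTiter-Fluor readout for cell viability.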
# [9] = qHTS assay to identify small molecule antagonists of the glucocorticoid receptor (GR) signaling pathway - cell viability counter screen (AID 720693); note: nearly all actives have a fitted effect of over 55% in size
# [10] = qHTS assay to identify small molecule antagonists of the androgen receptor (AR) signaling pathway - cell viability counter screen (AID 743033; note: nearly all actives have a fitted effect of over 45% in size; note: potency is the fitted concentration of half-maximal effect)
# Sequence of Androgen receptor (Homo sapiens) (P10275 whole entry, looked up): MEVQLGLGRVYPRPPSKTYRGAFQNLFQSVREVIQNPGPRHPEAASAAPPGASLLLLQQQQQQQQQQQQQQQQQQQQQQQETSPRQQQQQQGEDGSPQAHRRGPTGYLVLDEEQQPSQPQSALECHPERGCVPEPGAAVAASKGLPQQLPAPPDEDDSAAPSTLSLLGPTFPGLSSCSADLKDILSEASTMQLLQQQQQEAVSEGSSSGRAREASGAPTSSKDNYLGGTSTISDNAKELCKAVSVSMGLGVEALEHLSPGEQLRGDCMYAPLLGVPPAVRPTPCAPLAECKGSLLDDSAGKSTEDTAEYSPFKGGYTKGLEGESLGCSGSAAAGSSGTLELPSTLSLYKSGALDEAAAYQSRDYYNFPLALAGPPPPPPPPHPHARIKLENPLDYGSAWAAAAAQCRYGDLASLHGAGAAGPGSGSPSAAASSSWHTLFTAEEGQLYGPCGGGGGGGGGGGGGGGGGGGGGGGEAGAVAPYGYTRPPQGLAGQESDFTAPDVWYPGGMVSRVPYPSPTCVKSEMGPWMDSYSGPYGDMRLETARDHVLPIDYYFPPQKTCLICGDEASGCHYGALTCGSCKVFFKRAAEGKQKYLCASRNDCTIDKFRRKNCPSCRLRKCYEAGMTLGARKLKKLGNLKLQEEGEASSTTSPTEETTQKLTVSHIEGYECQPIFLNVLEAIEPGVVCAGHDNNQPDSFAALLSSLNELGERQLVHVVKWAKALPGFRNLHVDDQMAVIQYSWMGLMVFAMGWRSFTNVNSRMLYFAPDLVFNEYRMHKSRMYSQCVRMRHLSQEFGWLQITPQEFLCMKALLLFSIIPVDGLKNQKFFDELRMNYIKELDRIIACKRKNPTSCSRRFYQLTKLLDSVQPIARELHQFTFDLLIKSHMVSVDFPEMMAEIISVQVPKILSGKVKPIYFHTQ
compound,measurement,setting,value
COc1cc(NS(C)(=O)=O)ccc1Nc1c2ccccc2nc2ccccc12,Potency,[1],0.0596 µM (active)
same,Potency,[2],0.0668 µM (active)
same,Potency,[3],0.0084 µM (active)
same,Potency,[4],0.601 µM (active)
same,Potency,[5],10.7 µM (active)
same,Potency,[6],inactive
same,Potency,[7],inactive
CN1CCN(CCCN2c3ccccc3Sc3ccc(C(F)(F)F)cc32)CC1,Potency,[1],5.31 µM (active)
same,Potency,[2],2.11 µM (active)
same,Potency,[3],5.31 µM (active)
C=CCc1cc(S(=O)(=O)c2ccc(O)c(CC=C)c2)ccc1O,Potency,[1],30.6 µM (active)
same,Potency,[2],68.6 µM (active)
same,Potency,[3],54.5 µM (active)
same,Potency,[4],38.9 µM (active)
same,Potency,[5],inactive
same,Potency,[6],inactive
same,Potency,[8],61.1 µM (active)
CC(C)[N+]1(C)[C@@H]2CC[C@H]1CC(OC(=O)C(CO)c1ccccc1)C2 (stereo partly drawn),Potency,[9],inactive
same,Potency,[10],inactive
same,Potency,[7],inactive
COc1cccc(-c2ccc(/C=C\CN3CCCCCC3)cc2Cl)c1,Potency,[2],0.483 µM (active)
same,Potency,[3],2.16 µM (active)
same,Potency,[10],38.7 µM (active)
NC(=O)C1c2ccccc2CCc2ccccc21,Potency,[9],inactive
same,Potency,[3],inactive
same,Potency,[5],inactive
same,Potency,[6],inactive
same,Potency,[7],inactive
same,Potency,[8],inactive
CCCC(=O)c1cc(O)c(O)cc1O,Potency,[1],24.3 µM (active)
same,Potency,[2],29.8 µM (active)
same,Potency,[3],45 µM (active)
same,Potency,[6],inactive
same,Potency,[8],inactive
CC(CNC(=O)c1cccnc1)NC(=O)c1cccnc1 (stereo not drawn),Potency,[9],inactive
same,Potency,[3],inactive
same,Potency,[10],inactive
same,Potency,[7],inactive
CC(=O)NC[C@H]1CN(c2ccc(N3CCOCC3)c(F)c2)C(=O)O1,Potency,[9],inactive
same,Potency,[10],inactive
same,Potency,[7],inactive
CCCCCCCC[N+](C)(C)CCCCCCCC,Potency,[1],668 nM (active) and 531 nM (active)
same,Potency,[2],1.19 µM (active) and 1.06 µM (active)
same,Potency,[3],1.33 µM (active) and 944 nM (active)
same,Potency,[10],16.9 µM (active) and 12 µM (active)
same,Potency,[7],21.1 µM (active)
CO[C@H]1C[C@@H]2CC[C@@H](C)[C@@](O)(O2)C(=O)C(=O)N2CCCC[C@H]2C(=O)O[C@H]([C@H](C)C[C@@H]2CC[C@@H](O)[C@H](OC)C2)CC(=O)[C@H](C)C=C(C)[C@@H](O)[C@@H](OC)C(=O)[C@H](C)C[C@H](C)/C=C/C=CC=C1C,Potency,[1],2.4 nM (active) and 3 nM (active)
same,Potency,[2],2.7 nM (active) and 2.4 nM (active)
same,Potency,[3],3.3 nM (active) and 5.3 nM (active)
same,Potency,[4],10.7 µM (active) and 26.8 µM (active)
same,Potency,[6],inactive
same,Potency,[7],29.8 µM (active)
same,Potency,[8],21.1 µM (active) and 23.7 µM (active)
CN1CCN(c2ccccc2/C=C2\SCCN(c3ccc(Cl)c(Cl)c3)C2=O)CC1,Potency,[1],4.33 µM (active)
same,Potency,[2],2.73 µM (active)
same,Potency,[3],5.45 µM (active)
CCC(C)(C)c1ccc(CC(C)CN2C[C@@H](C)O[C@@H](C)C2)cc1 (stereo partly drawn),Potency,[1],0.841 µM (active)
same,Potency,[2],0.668 µM (active)
same,Potency,[3],0.841 µM (active)
same,Potency,[10],inactive
CC(C)(O/N=C(\C(=O)N[C@@H]1C(=O)N2C(C(=O)[O-])=C(C[n+]3ccccc3)CS[C@H]12)c1csc(N)n1)C(=O)O,Potency,[1],inactive
same,Potency,[2],inactive
same,Potency,[3],inactive
same,Potency,[10],inactive
same,Potency,[7],inactive
CN1C(C(=O)Nc2ccccn2)C(=O)c2sc(Cl)cc2S1(=O)=O (stereo not drawn),Potency,[9],inactive
same,Potency,[3],inactive
same,Potency,[7],inactive
CC1=C(/C=C/C(C)=C/C=C/C(C)=C\C(=O)O)C(C)(C)CCC1,Potency,[1],61.3 µM (active)
same,Potency,[2],61.3 µM (active)
same,Potency,[3],68.8 µM (active)
same,Potency,[7],inactive
CCCCCCCCOC(=O)c1cc(O)c(O)c(O)c1,Potency,[1],0.545 µM (active)
same,Potency,[2],1.37 µM (active)
same,Potency,[3],0.611 µM (active)
same,Potency,[7],48.6 µM (active)
c1ccc2occc2c1,Potency,[7],inactive
c1ccc(-n2cnnn2)cc1,Potency,[9],inactive
same,Potency,[3],inactive
same,Potency,[10],inactive
same,Potency,[7],inactive
Clc1nc(C(Cl)(Cl)Cl)c(Cl)c(Cl)c1Cl,Potency,[1],21.7 µM (active)
same,Potency,[2],19.3 µM (active)
same,Potency,[3],27.3 µM (active)
CC(O)(c1ccc(Cl)cc1)c1ccc(Cl)cc1,Potency,[7],inactive
N=C(N)c1ccc(/C=C/c2ccc(C(=N)N)cc2O)cc1,Potency,[9],inactive
same,Potency,[7],inactive
SC1CCCCC1,Potency,[1],inactive
same,Potency,[2],inactive
same,Potency,[3],inactive
same,Potency,[10],inactive
same,Potency,[7],inactive
S=C1NC=NC2N=CNC12 (stereo not drawn),Potency,[1],54.5 µM (active)
same,Potency,[2],48.6 µM (active)
same,Potency,[7],inactive
O=C1OC(O)C(C(Cl)Cl)=C1Cl (stereo not drawn),Potency,[1],17.8 µM (active)
same,Potency,[2],1.26 µM (active)
same,Potency,[3],19.9 µM (active)
same,Potency,[10],22.5 µM (active)
same,Potency,[7],inactive
CN[C@H]1CC[C@@H](c2ccc(Cl)c(Cl)c2)c2ccc(S(N)(=O)=O)cc21,Potency,[1],13.7 µM (active)
same,Potency,[2],13.7 µM (active)
same,Potency,[3],13.7 µM (active)
same,Potency,[10],54.9 µM (active)
same,Potency,[4],43.6 µM (active)
same,Potency,[5],inactive
same,Potency,[6],inactive
same,Potency,[8],68.6 µM (active)
CNCCC=C1c2ccccc2CCc2ccccc21,Potency,[2],11.9 µM (active)
same,Potency,[3],11.9 µM (active)
CN(C)CCC(O)(c1ccccc1)c1ccccc1Cl (stereo not drawn),Potency,[9],inactive
same,Potency,[10],inactive
same,Potency,[7],inactive
CC1CCCCN1CCCOC(=O)c1ccccc1 (stereo not drawn),Potency,[9],inactive
same,Potency,[10],inactive
same,Potency,[7],inactive
O=C(Nc1ccccc1)c1cc(Cl)ccc1O,Potency,[1],13.7 µM (active)
same,Potency,[2],9.69 µM (active)
same,Potency,[3],9.69 µM (active)
same,Potency,[10],11 µM (active)
C[C@@H]1O[C@@H](OC[C@H]2O[C@@H](Oc3c(-c4ccc(OCCO)c(OCCO)c4)oc4cc(OCCO)cc(O)c4c3=O)[C@H](O)[C@@H](O)[C@@H]2O)[C@H](O)[C@H](O)[C@H]1O,Potency,[1],inactive
same,Potency,[3],inactive
same,Potency,[10],inactive
same,Potency,[4],inactive
same,Potency,[5],inactive
same,Potency,[6],inactive
same,Potency,[7],inactive
same,Potency,[8],inactive
